An excerpt weighted towards active compounds, which were near 4.6% of everything screened.
TRHR PAM – TRH receptor (human) allosteric enhancement; enhancement, % at 2 µM; 360,000 tested, 0.66% active; TRHR cells, fluo-8 calcium fluorescence, EC20 TRH enhancement; AID 493056; in the data active = enhancement above about 30%; note: 0% is about no effect
Target sequence (P34981 whole entry, looked up): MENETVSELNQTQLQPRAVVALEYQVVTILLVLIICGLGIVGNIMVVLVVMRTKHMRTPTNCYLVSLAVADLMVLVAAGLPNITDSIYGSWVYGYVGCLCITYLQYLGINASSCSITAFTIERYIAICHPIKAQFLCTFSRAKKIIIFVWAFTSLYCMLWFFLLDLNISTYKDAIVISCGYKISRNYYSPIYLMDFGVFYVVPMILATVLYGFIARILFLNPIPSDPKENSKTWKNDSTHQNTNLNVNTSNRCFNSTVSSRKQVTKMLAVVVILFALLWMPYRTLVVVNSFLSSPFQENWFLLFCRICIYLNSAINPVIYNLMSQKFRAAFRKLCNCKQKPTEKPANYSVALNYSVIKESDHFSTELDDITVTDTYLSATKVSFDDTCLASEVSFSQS
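Enhancer read-out: after compound pinning and an initial kinetic agonist-mode read, an EC20 of TRH (10 nM final) was injected and fluo-8 calcium signal (Ex 480/Em 530) followed at 1 s/cycle for 100 cycles in TRHR-expressing cells.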
D1 PAM – human D1 dopamine receptor positive modulation. HEK293 TREx D1 cells, calcium flux, dopamine EC20 potentiation. potentiation, % at 10 µM. 360,000 tested, 0.036% active. AID 504651; in the data active = potentiation above about 30%; note: 0% is about no effect
D1 antagonist – antagonists of human D1 dopamine receptor. P21728. HEK293 TREx D1 cells, calcium flux, dopamine EC80; active compounds read low. activity change, negative = inhibition, % at 10 µM. 360,000 tested, 3.2% active. AID 504652; in the data active = activity change below about -30%; note: % is set by controls: 0 for no effect and ±100 for the full control effect
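After overnight tetracycline induction at 30 C, force-coupled D1 HEK293 cells took up a no-wash calcium dye at room temperature. Compounds were added and monitored 180 s, and the response to EC80 dopamine was then recorded.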
TRHR ag – TRH receptor (human) agonism; TRHR cells, calcium flux fluo-8, FDSS agonist mode; activation, % at 2 µM; 360,000 tested, 0.18% active; note: 0% is about no effect
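TRHR-expressing cells loaded with fluo-8 calcium dye; 23 nL library compound pin-transferred, kinetic FDSS fluorescence (Ex 480/Em 530) recorded about 180 s for agonist-induced calcium release, before a 10 nM TRH EC20 addition for potentiator mode.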
D1 agonist – human D1 receptor agonism | activation, % at 2 µM | P21728 | HEK293 T-REx D1 cells, calcium flux, agonist mode | 360,000 tested, 1% active; note: 0% is about no effect
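Agonism was scored from calcium flux recorded over 180 s (1 read/s) after pintool compound addition, following a 10-cycle baseline. Cells were inducible force-coupled HEK293 TREx D1, plated overnight at 30 C and loaded with no-wash calcium dye.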
* marks the source's active call; other numbers are inactive results; ! = a repeat was not active. Cut-off read from the data, not from the text of the source, unless noted: active = activation above about 30%; inactive = the rest.

SMILES	TRHR PAM	D1 PAM	D1 antagonist	TRHR ag	D1 agonist
CCOC(=O)CSc1nc2ccc(NC(=O)c3ccccc3)cc2s1	-2	0	4	1	4
O=C(COC(=O)c1cccc(S(=O)(=O)N2CCCC2)c1)Nc1ccccc1C(F)(F)F	-9	-3	-33*	0	8
Cc1ccc(NC(=O)N2CCc3cc(S(=O)(=O)N4CCC(C)CC4)ccc32)cc1C	3	-5	-25	1	5
Cc1ccc(CC(=O)Nc2ccc(F)c([N+](=O)[O-])c2)cc1C	-1	-4	-35*	1	9
CC(NC(=O)c1cc(Br)ccc1Cl)c1ccccc1 (stereo not given)	1	-6	-46*	0	0
O=c1c2cc(NC(=S)NCCCN3CCC(Cc4ccccc4)CC3)ccc2nc2n1CCCCC2	13	-9	-41*	3	46*
CCOC(=O)/C(=N/Nc1ccc(OC)cc1)N1CCCc2ccccc21	-3	-3	-42*	-1	0
COc1cc(OC)c(N(C)C(=O)Cn2ncc3c(=O)oc4ccccc4c32)cc1Cl	2	2	8	1	-1
Fc1cccc(CNCc2ccc3c(c2)OCO3)c1	13	2	6	0	2
COc1cc(C2C(C(C)=O)=C(O)C(=O)N2Cc2ccccc2)ccc1O (stereo not given)	6	-5	-32*	0	2
COc1cc(-c2cc(OC)c3c(C)oc(C)c3c(=O)c2)ccc1OC(=O)c1cccc(Cl)c1	6	-2	-25	-1	13
Cc1cc(NC(=O)CSc2nc(-c3ccc(Cl)cc3)cs2)no1	-1	-3	-46*	0	2
CC(=Nc1ccc(C)cc1C)c1sc2ccccc2c1O	0	-6	-12	5	21
CNC(=O)c1cc2cc(OC)ccc2oc1=O	0	3	0	1	0
CC(C)(C)c1ccc(C(=O)NCC(c2cccs2)S(=O)(=O)c2cccs2)cc1 (stereo not given)	45*	4	13	0	2
O=C(Nc1ccc2c(c1)C(=O)NC2=O)c1cccc(Cl)c1	-1	-6	-33*	-1	-1
CCN(CC)CCNC(=O)c1ccccn1	-2	0	-32*	1	1
COc1ccc(C(=O)/C=C/c2cn(CC(O)CN3CCCCCC3)c3ccccc23)cc1OC (stereo not given)	-9	-2	4	4	15
Cc1ccc2nc(Cl)c3cc(C(=O)N4CCCC(C)C4)sc3c2c1 (stereo not given)	2	0	11	-1	0
COc1ccc(CNc2nc(-c3ccco3)nn2C(=O)c2ccccc2C)cc1	3	-2	-36*	1	4
COc1ccc(/C=C(\C#N)C(=O)NCc2cccs2)cc1OC	26	0	-34*	-1	0
COCCN1Cc2cccc(C(=O)Nc3ccc(C)c(F)c3)c2C1=O	-8	-1	-6	3	1
Fc1ccc(C2CC(c3ccco3)=NN2c2ccccc2)cc1 (stereo not given)	10	5	7	0	4
O=C(Cn1ncc(Cl)c(Cl)c1=O)Nc1ccc2c(c1)OCO2	2	-9	-50*	0	0
CCOc1ccc(NCc2cccn2-c2nnc(N3CCC(C(=O)NCCc4ccc(OCC)c(OCC)c4)CC3)s2)cc1	-13	-6	-13	0	0
SMILES	TRHR PAM	D1 PAM	D1 antagonist	TRHR ag	D1 agonist
Cc1ccc(-c2noc(CN(C(=O)COc3cc(C)cc(C)c3C)C(C)C)n2)cc1	-3	-1	6	1	14
COc1ccccc1CCC(=O)Nc1ccc2c(c1)CN(CCCn1cccn1)CC2	1	-6	2	0	0
COc1cc(/C=C(\C#N)c2nc3ccccc3o2)ccc1O	6	5	-5	78*	332*
COc1ccc(N2C(=O)NC(NS(=O)(=O)c3ccccc3)(C(F)(F)F)C2=O)cc1 (stereo not given)	-2	-1	21	0	3
CCOC(=O)Cc1nnc(NC(=O)CSc2ccc(Cl)cc2)s1	-3	-2	-32*	1	10
Cc1cccc(N(C)C(=O)Cn2cnc3nc4c(cc3c2=O)CCCC4)c1	2	2	10	0	2
Cc1ccc(CSC2=Nc3ccccc3C3=NC(CC(=O)NCc4ccc5c(c4)OCO5)C(=O)N23)cc1 (stereo not given)	-1	1	-61*	0	6
COCCNC(=O)c1c(N)n(CCCn2ccnc2)c2nc3ccccc3nc12	17	-9	-47*	0	1
COc1ccccc1Cn1c(=S)[nH]c2cc(C(=O)NC(C)C)ccc2c1=O	4	-2	-16	2	3
CCC(=O)Nc1ccc2c(c1)C(=O)c1ccccc1C2=O	4	-3	-3	0	0
COc1ccc(CNC(=O)CC2Sc3ccccc3NC2=O)cc1 (stereo not given)	-4	0	-9	0	5
CCOC(=O)N1CCN(C(=O)COc2cccc3c2CCN(Cc2ccccc2F)C3=O)CC1	7	1	-31*	0	1
CCOc1ccc(C(=O)NCC(c2ccc3c(c2)OCO3)N2CCN(c3ccccc3F)CC2)cc1 (stereo not given)	4	-5	8	0	4
Cc1ccccc1-c1ccnc2[nH]n(-c3ccccc3)c(=O)c12	4	14	-37*!	0	4
COc1ccccc1CNC(=O)/C=C/c1cc2c(cc1Br)OCO2	0	-1	-30*	0	8
CCN1CCN(C(=O)c2ccc3c(c2)N(Cc2ccccc2F)C(=O)c2ccccc2S3=O)CC1 (stereo not given)	3	-1	-4	0	2
COc1ccc(OC)c(C2C(C(=O)Nc3ccccc3OC)=C(C)Nc3c(C(=O)Nc4ccc(F)cc4)cnn32)c1 (stereo not given)	-7	-5	3	2	7
Cc1cc(NC(=O)N(C)CCc2c(C)nn(C)c2C)ccc1Br	-1	-1	-17	0	-2
COc1ccc(NC(=O)C(Cc2ccccc2)NS(=O)(=O)c2ccc3c(c2)oc(=O)n3C)c(OC)c1 (stereo not given)	5	-4	-4	0	1
CCOC(=O)c1ccc(NC(=O)C(C)NS(=O)(=O)c2ccc(OC)cc2)cc1 (stereo not given)	7	0	-3	-1	8
